# Hits are enriched below; roughly 17% of the tested compounds scored in any of these assays.
# TDP1 cell CPT: DT40-hTDP1 cell growth loss with CPT; chicken DT40 Tdp1-/-;hTDP1 cells + 20 nM CPT, ATP luminescence, 48 h; Potency, µM (series often up to 46.2 µM), for the others: at the highest dose activity change, negative = growth inhibition, hits mostly inhibitors; actives 12% (n = 420,000); AID 686979; note: % is set by controls: 0 for no effect and ±100 for the full control effect; nearly all actives have a fitted effect of over 55% in size
#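 Chicken DT40 Tdp1-/- cells complemented with human TDP1, 400 cells/well, exposed to compounds plus 20 nM camptothecin for at least 48 h at 37 C; viability read as ATP content by CellTiter-Glo luminescence.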
# HepG2 tox: counter-screen for TGF-b inhibitors: cytotoxicity in HepG2 cells; Potency, µM (titrated, usually from 46.1 µM), for the others: at the top dose activity change, negative = cytotoxicity, hits mostly cytotoxic; AID 588856; HepG2 CAGA-GFP viability, ATP luminescence, 18 h; actives 0.76% (n = 410,000)
#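 CellTiter-Glo luminescence gave cytotoxicity after 18 hours at 37 degrees C. The cells were HepG2 CAGA-GFP in 1% FBS DMEM, stimulated with 500 pg/mL TGF-beta after compound addition. %Activity was normalised to no-cell wells (complete cell-killing) and DMSO (no toxicity), and curves were fitted and classified.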
# DT40 TDP1 no CPT: qHTS for Inhibitors of human tyrosyl-DNA phosphodiesterase 1 (TDP1): qHTS in cells in absence of CPT | actives 15% (n = 420,000) | Potency, µM (top dose mostly 46.2 µM), for inactives: top-dose activity change, negative = growth inhibition, actives largely listed as inhibitors | AID 686978, 2013 | DT40 Tdp1-/- hTDP1 cells, no CPT, ATP luminescence, 48 h; note: % is set by controls: 0 for no effect and ±100 for the full control effect; nearly all actives have a fitted effect of over 55% in size
#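 Luminescent ATP content (CellTiter-Glo) served as the growth readout. Knockout chicken DT40 cells expressing human TDP1 were exposed to compounds without camptothecin for a minimum 48 hr at 37 °C.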
# ATXN2 expr inh: reduces ATXN2 reporter expression in HEK-293 cells; AID 1745845; HEK-293 ATXN2-luciferase reporter, luminescence, 24 h; Potency, µM (doses to about 57 µM), without a hit: top-dose activity change, negative = inhibition, most hits filed as inhibitors; actives 0.72% (n = 360,000); note: % is set by controls: 0 for no effect and ±100 for the full control effect; nearly all actives have a fitted effect of over 55% in size
#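 qHTS (up to 57 uM final) was run with 24 h compound exposure of reporter cells at 37 °C. Each well was multiplexed: SteadyGlo luminescence measured ATXN2-luciferase expression after a fluorogenic Gly-Phe-AFC viability readout (25 uM final).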
# TGFb inhibitor: inhibitors of TGF-b signaling; HepG2 CAGA-GFP TGF-b/SMAD3 reporter, GFP fluorescence, 18 h; TGF-beta stimulated, 500 pg/mL final; Potency, µM (series often up to 46.1 µM), without a hit: top-dose activity, negative = inhibition, usual class: inhibitors; actives 1.2% (n = 410,000); AID 588855; note: % is set by controls: 0 for no effect and ±100 for the full control effect; nearly all actives have a fitted effect of over 65% in size
#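 Read-out: total well GFP (ex488/em500-530) summed from mean per-cell fluorescence. Cells: HEPG2 CAGA-GFP, 1% FBS DMEM, 18 h at 37 degrees C with 500 pg/mL final TGF-beta. Unstimulated wells served as the full-inhibition control; stimulated DMSO wells = 0%.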
# ATXN viability: viability counter-screen for ATXN expression inhibitors; S2 cells (HEK-293 line with an ATXN2-luciferase reporter) viability, CellTiter-Fluor protease fluorescence, 24 h; Potency, µM (series often up to 56.7 µM), hits mostly cytotoxic; actives 0.49% (n = 400,000); AID 651635; note: nearly all actives have a fitted effect of over 40% in size
# The depositor's hits bear a star; i = inactive; ? = inconclusive; · = not tested or not shown; [ ] = another dose, or the depositor's remark. Calls come from the whole dose curve; as a rule, active = well fitted curve in the direction sought with a large enough effect; inconclusive = small, poorly fitted or top-dose-only effect, or another doubt; inactive = no such curve, though single readings can be large; an effect the other way counts as inactive or inconclusive. Potency is the fitted concentration of half-maximal effect.
SMILES,TDP1 cell CPT,HepG2 tox,DT40 TDP1 no CPT,ATXN2 expr inh,TGFb inhibitor,ATXN viability
CC(/C=C1\SC(=S)N(CCC(=O)Nc2ccc(O)cc2)C1=O)=C\c1ccccc1,18µM*,1%,18µM*,-31%,?,?
Cc1ccc2c(c1)-c1onc(C(=O)N(C)c3ccc(F)cc3)c1CO2,·,-1%,·,10%,4%,i
CN(CC(=O)Nc1ccc(F)cc1)C(=O)CN1C(=O)NC(CCc2ccccc2)C1=O (centres undefined),12µM*,2%,26µM*,·,4%,i
C=C[C@@H]1c2cc(C)ccc2N(S(=O)(=O)c2ccc(C)cc2)[C@H](c2ccccc2)C1(C#N)C#N,7.9µM*,-18%,10µM*,5%,-4%,i
CC(=O)Nc1ccc(S(=O)(=O)N2CCc3cc4c(cc3C2)OCCCO4)cc1,21µM*,-18%,?,·,-14%,?
CN1/C(=C\C(=O)C[n+]2ccc3ccccc3c2)C(C)(C)c2ccccc21,0.65µM*,-20%,0.29µM*,0%,-21%,?
CC(=O)OC(C)OC(=O)C(C)c1ccc(-c2ccccc2)c(F)c1 (centres undefined),0%,·,-10%,11%,·,i
Cc1cc(NC(=O)CN2C(=O)c3ccccc3C2=O)no1,9%,4%,10%,-16%,?,i
COc1cccc(N2CCN(C(=O)c3ccc(CS(=O)Cc4ccc(Cl)cc4)o3)CC2)c1 (centres undefined),?,-23%,18µM*,-21%,-4%,i
Cc1ccc(S(=O)(=O)N2CC3(O)CN(C(=O)OC(C)C)N(C(=O)OC(C)C)CC3(OC(=O)NCc3ccco3)C2)cc1 (centres undefined),?,-4%,21µM*,9%,-9%,i
O=C(CSc1nnc(-c2ccc(O)cc2)o1)N1CCOCC1,-2%,-17%,-18%,21%,0%,i
Cc1nnsc1C(=O)Nc1ccc(S(=O)(=O)N2CCCCC2)cc1,21µM*,-15%,?,-12%,-6%,i
Cc1ccccc1C(=O)NC1CC(C)(C)NC(C)(C)C1,1%,17%,0%,-5%,2%,i
COc1ccc(S(=O)(=O)N(CC(=O)NCCSc2ccccn2)c2ccccc2)cc1,?,3%,?,0%,-17%,i
CCOC(=O)C1CCN(Cc2cc(C(C)C)c(O)c(C(C)C)c2)CC1,9.2µM*,-32%,9.2µM*,-23%,?,i
COC(=O)c1cc(=O)n(Cc2ccc3c(c2)OCO3)c(=Nc2ccc(F)c(Cl)c2)s1,8.2µM*,1%,6.5µM*,-2%,2%,i
O=C(/C=C/c1ccc(OCCCF)cc1)Nc1ccnc(-c2ccncc2)n1,?,-16%,23µM*,?,-12%,?
CCc1nc(N)nc(N)c1-c1ccc(NCCN)c([N+](=O)[O-])c1,8.2µM*,·,2.6µM*,-32%,?,?
COc1ccc(CNC(=O)C[C@@H]2CC[C@@H](NS(=O)(=O)c3cccc(OC)c3)[C@@H](CO)O2)cc1,2%,·,-24%,·,·,·
Cc1cc(C)c(S(=O)(=O)N2CCC3(CC2)OCCN3S(=O)(=O)c2cccs2)c(C)c1,?,-8%,23µM*,-5%,3%,i
COc1ccc(S(=O)(=O)c2cn(C)c3cc(N4CCOCC4)c(F)cc3c2=O)cc1,?,-18%,?,·,?,·
CCOC(=O)COc1ccc(F)cc1C(=O)c1ccn2nc(-c3ccc(C)cc3)cc2n1,-2%,11%,-9%,11%,-2%,i
Cc1ccc(C(c2sc3nc(-c4ccco4)nn3c2O)N2CCCCC2)cc1 (centres undefined),5%,-10%,-3%,9%,-25%,?
COc1ccc(OC)c(/C=N/NC(=O)CC(=O)NC2CCCCC2)c1,9%,-1%,-19%,-3%,9%,i
CSc1nc2nccc(/C=C\c3ccccc3)n2n1,?,-27%,23µM*,-23%,?,i
SMILES,TDP1 cell CPT,HepG2 tox,DT40 TDP1 no CPT,ATXN2 expr inh,TGFb inhibitor,ATXN viability
Cc1cc(O)ccc1N=Cc1c(C(F)(F)F)[nH][nH]c1=O,23µM*,-13%,10µM*,·,?,i
CN(C)c1ccc(P(=O)(COc2ccc([N+](=O)[O-])cc2)c2ccc(N(C)C)cc2)cc1,?,-183%,21µM*,-20%,-20%,i
CC(C)[C@H](NC(=O)c1ccccc1)C(=O)Nc1cccc(S(=O)(=O)N2CCOCC2)c1,-21%,-7%,-11%,3%,-8%,i
O=C(Nc1ccccc1N1CCN(C(=O)c2ccc(Cl)cc2)CC1)c1cccc(F)c1,?,-7%,?,-16%,-27%,i
CCNC(=S)N/N=C/c1ccccc1[N+](=O)[O-],23µM*,4%,?,9%,2%,i
COCCN(C(=O)Cc1cccs1)C(C(=O)NCc1ccc(OC)cc1)c1ccc(C)cc1 (centres undefined),?,6%,?,-5%,-2%,i
Cc1cc2ncn(S(=O)(=O)c3ccc(S(=O)(=O)N4CCCCCC4)cc3)c2cc1C,16µM*,-4%,21µM*,-7%,-5%,i
CCCn1c(N)c(Sc2ccccc2[N+](=O)[O-])c(=O)n(CCC)c1=O,-27%,2%,?,-11%,7%,?
Cc1ccc(NC(=O)C(=O)NCCOc2ccccc2Cl)cc1,?,-15%,-29%,9%,-13%,i
CCOCCCNC(=O)NC(CCC(C)C)c1c(-n2cccc2)sc2c1CCN(C)C2 (centres undefined),16µM*,-1%,16µM*,·,7%,·
COc1ccc(S(=O)(=O)NCC2CCCO2)cc1Cl (centres undefined),0%,-1%,?,7%,4%,i
COc1cc(C2Nc3ccc4ncccc4c3C3=C2C(=O)CCC3)ccc1O (centres undefined),5.8µM*,-11%,3.7µM*,20%,5%,?
CC(OC(=O)c1ccc(Cl)nc1)C(=O)NC(C)(C)C (centres undefined),16%,9%,9%,-1%,0%,i
COc1ccc(Cl)cc1C(=O)Nc1ccccc1N1CCN(C(=O)C(C)C)CC1,29µM*,-10%,18µM*,22µM*,1%,?
COC(=O)c1ccc2nc(-c3cccc(Br)c3)c(Cc3cccc(F)c3)n2c1,?,·,?,15%,·,i
Cc1nc2cc(Oc3nc(NCCN(C)C)nc4ccsc34)ccc2s1,?,-47%,?,-20%,20%,i

# High-throughput results (PubChem)
